# A collection of fitness landscapes (doi:10.1038/s41467-024-54723-y)
# In all, about 18,000 sequences were measured (“TetR repression strength (sort-seq, GFP reporter)”: median about 0.23, highest 2% from about 0.68 on). Only a selection was taken, and the highest values are over-represented in it overall.
# Molecular target: TetR (class B, Tn10) (UniProt P04483)
# Assay: TetR repression strength (sort-seq, GFP reporter) (relative to tetO2 = 1); higher = stronger repression
# Conditions: E. coli
# How it was run: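 Escherichia coli SIG10-MAX cells carried a low-copy plasmid library in which eight operator positions were randomized between a constitutive promoter and sfGFP, and TetR was expressed constitutively. After 5 h of growth at 37 °C in LB with 50 µg/mL chloramphenicol, 10^6 cells were FACS-sorted into 13 fluorescence bins, and each bin was Illumina-sequenced. Repression strength was the top bin index plus one minus the read-weighted mean bin, divided by the value for the unaltered operator. Across three independent transformations, only library members with ≥30 reads in every replicate and a CV ≤0.5 were averaged.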
# Chain of TetR (class B, Tn10) (P04483 whole entry): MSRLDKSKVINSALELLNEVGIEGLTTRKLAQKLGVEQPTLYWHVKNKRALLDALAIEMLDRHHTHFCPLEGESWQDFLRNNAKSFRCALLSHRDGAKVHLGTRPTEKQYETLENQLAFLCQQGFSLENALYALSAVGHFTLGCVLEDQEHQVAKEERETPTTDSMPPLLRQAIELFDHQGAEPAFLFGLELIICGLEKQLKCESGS
row,Sequence,TetR repression strength
1,TCCCATAGAGTATGGGAGA,0.0311
2,TCCCAAATAGTGGGAGAGA,0.214
3,TCCCGTAGAGTGCAAGAGA,0.396
4,TCCCCTGTAGTGATAGAGA,0.387
5,TCCCGTTAAGTTTCTGAGA,0.302
6,TCCCTCCGAGTAGGCGAGA,0.745
7,TCCCAGTCAGTGGCGGAGA,0.205
8,TCCCAGCAAGTGGGTGAGA,0.699
9,TCCCTACCAGTGATAGAGA,0.94
10,TCCCTGGTAGTGACCGAGA,0.116
11,TCCCCACCAGTGGCGGAGA,0.231
12,TCCCATAAAGTTCATGAGA,0.36
13,TCCCTATTAGTGAGAGAGA,0.631
14,TCCCATCGAGTCGGTGAGA,0.179
15,TCCCTGTCAGTCACCGAGA,0.664
16,TCCCAATCAGTGTCAGAGA,0.335
17,TCCCAATAAGTGAAAGAGA,0.688
18,TCCCAACGAGTTGTGGAGA,0.189
19,TCCCGAGGAGTGCTCGAGA,0.126
20,TCCCGTCGAGTGTTCGAGA,0.218
21,TCCCAGGGAGTAGTTGAGA,0.0889
22,TCCCGACTAGTAACTGAGA,0.613
23,TCCCTTCGAGTCCGAGAGA,0.228
24,TCCCATTAAGTGCATGAGA,0.106
25,TCCCGTTGAGTATTTGAGA,0.329
26,TCCCCGAGAGTGAGGGAGA,0.129

row,Sequence,TetR repression strength
1,TCCCTTGCAGTGATAGAGA,0.657
2,TCCCTTTTAGTGCCTGAGA,0.325
3,TCCCTATCAGTGCGTGAGA,0.546
4,TCCCCTGCAGTGGCTGAGA,0.205
5,TCCCCTTTAGTTGTAGAGA,0.246
6,TCCCAGTCAGTTCAGGAGA,0.096
7,TCCCCCTGAGTCATTGAGA,0.526
8,TCCCTATCAGTGTCTGAGA,0.556
9,TCCCCAGTAGTAGTGGAGA,0.246
10,TCCCTATAAGTCCTCGAGA,0.529
11,TCCCGGCGAGTAGAGGAGA,0.248
12,TCCCGCGGAGTGGTGGAGA,0.155
13,TCCCCGATAGTCGACGAGA,0.0424
14,TCCCTGAAAGTGACGGAGA,0.506
15,TCCCGCGTAGTGGTGGAGA,0.256
16,TCCCAGCCAGTTATGGAGA,0.169
17,TCCCATGGAGTGTAAGAGA,0.236
18,TCCCCAAAAGTCTTGGAGA,0.681
19,TCCCTAACAGTGTTCGAGA,0.305
20,TCCCTCGGAGTCTGTGAGA,0.215
21,TCCCCTGTAGTGTGCGAGA,0.297
22,TCCCGGTAAGTAACGGAGA,0.201
23,TCCCGTGCAGTGCTAGAGA,0.38
24,TCCCATATAGTGTACGAGA,0.0769
25,TCCCTAACAGTGGAAGAGA,0.299
26,TCCCCTGAAGTCTTCGAGA,0

row,Sequence,TetR repression strength
1,TCCCTATGAGTGCTTGAGA,0.335
2,TCCCAACAAGTGTTCGAGA,0.0254
3,TCCCAACTAGTCGTCGAGA,0.214
4,TCCCGTTTAGTGGGTGAGA,0.306
5,TCCCCTCGAGTGTTTGAGA,0.92
6,TCCCAGCTAGTTTCTGAGA,0.207
7,TCCCTGCTAGTGAAGGAGA,0.649
8,TCCCGGGAAGTAGGCGAGA,0.849
9,TCCCGACGAGTAGCAGAGA,0.486
10,TCCCATGGAGTGATAGAGA,0.548
11,TCCCGCTAAGTGATAGAGA,0.69
12,TCCCGGTCAGTAGGCGAGA,1.01
13,TCCCGGTGAGTGAACGAGA,0.819
14,TCCCTAGTAGTTGCGGAGA,0.322
15,TCCCTCGAAGTAGAAGAGA,0.297
16,TCCCCCGGAGTTTATGAGA,0.801
17,TCCCGTATAGTCTGTGAGA,0.0605
18,TCCCTATAAGTTGTGGAGA,0.201
19,TCCCGGCAAGTTTTTGAGA,0.238
20,TCCCTCGTAGTCTGAGAGA,1.03
21,TCCCTTCAAGTGTCAGAGA,0.303
22,TCCCTCAGAGTAAAGGAGA,0.218
23,TCCCTATCAGTCATCGAGA,0.747
24,TCCCGATGAGTTAGGGAGA,0.296
25,TCCCGGAAAGTAGGCGAGA,0.0444
26,TCCCTATTAGTAATTGAGA,0.416

row,Sequence,TetR repression strength
1,TCCCGCGGAGTGACGGAGA,0.38
2,TCCCTCACAGTGGTAGAGA,0.157
3,TCCCTCATAGTGGGCGAGA,0.213
4,TCCCCATCAGTGATAGAGA,0.966
5,TCCCCAGTAGTCCCTGAGA,0.945
6,TCCCGTTAAGTGCGAGAGA,0.109
7,TCCCTCGAAGTTACCGAGA,0.221
8,TCCCAGGGAGTTTTAGAGA,0.305
9,TCCCGGGTAGTCAAGGAGA,0.296
10,TCCCTATAAGTTATAGAGA,0.651
11,TCCCTATCAGTGGTAGAGA,1.01
12,TCCCCGCGAGTTGAAGAGA,0.335
13,TCCCGATCAGTAGACGAGA,0.237
14,TCCCTCTGAGTTTGCGAGA,0.335
15,TCCCGTTCAGTGCTTGAGA,0.367
16,TCCCAGACAGTACTCGAGA,0.444
17,TCCCGGCCAGTTCGTGAGA,0.197
18,TCCCGGGAAGTGGGGGAGA,0.274
19,TCCCTGTCAGTATAGGAGA,0.0605
20,TCCCTATCAGTGGTCGAGA,0.532
21,TCCCGGGGAGTAGCTGAGA,0.709
22,TCCCTTCAAGTGCCCGAGA,0.415
23,TCCCTACCAGTGGAAGAGA,1.24
24,TCCCTGAGAGTGATCGAGA,0.0416
25,TCCCTGCTAGTTAGGGAGA,0.181
26,TCCCGGGAAGTAGCTGAGA,0.647

row,Sequence,TetR repression strength
1,TCCCGTGCAGTAATCGAGA,0.749
2,TCCCAACTAGTCCTGGAGA,0.278
3,TCCCAAAAAGTGTGGGAGA,0.415
4,TCCCAATCAGTGACAGAGA,0.723
5,TCCCCACCAGTCAATGAGA,0.315
6,TCCCGCGCAGTCAGTGAGA,0.415
7,TCCCGGGGAGTTACAGAGA,0.903
8,TCCCTTTTAGTGAATGAGA,0.889
9,TCCCAGGCAGTCCGTGAGA,0.2
10,TCCCTTTCAGTTAAGGAGA,0.196
11,TCCCCCCTAGTGGACGAGA,0.178
12,TCCCGGTGAGTGGACGAGA,0.496
13,TCCCGGTAAGTAGGCGAGA,1.05
14,TCCCAGTCAGTGATCGAGA,0.322
15,TCCCGTCGAGTGGGAGAGA,0.494
16,TCCCTTGGAGTAGGGGAGA,0.274
17,TCCCGTGTAGTAAGGGAGA,0.307
18,TCCCTTTCAGTTTCGGAGA,0.422
19,TCCCGGTAAGTATTCGAGA,0.175
20,TCCCTGATAGTTTGAGAGA,0.382
21,TCCCTATCAGTCGCGGAGA,0.456
22,TCCCACTCAGTGATAGAGA,0.701
23,TCCCCAAAAGTAGATGAGA,0.081
24,TCCCGATGAGTTAAGGAGA,0.797
25,TCCCGATAAGTGATAGAGA,0.733
26,TCCCAGCAAGTGAGTGAGA,0.201

row,Sequence,TetR repression strength
1,TCCCCTGAAGTGGCAGAGA,0.204
2,TCCCTATCAGTGCCGGAGA,1.06
3,TCCCTTATAGTGTAGGAGA,0.0398
4,TCCCGGGAAGTCCTCGAGA,0.985
5,TCCCGTCTAGTTTGCGAGA,0.277
6,TCCCCCTAAGTGATAGAGA,0.442
7,TCCCTATCAGTGGGGGAGA,0.378
8,TCCCTAGTAGTTGTGGAGA,0.283
9,TCCCGTAGAGTATACGAGA,0.126
10,TCCCTCGGAGTGGGTGAGA,0.988
11,TCCCCTTGAGTTACCGAGA,0.307
12,TCCCGGGGAGTGTTAGAGA,0.247
13,TCCCTAACAGTGATAGAGA,0.816
14,TCCCTGTCAGTGTCGGAGA,0.388
15,TCCCGAGTAGTCCTCGAGA,0.207
16,TCCCAGAGAGTGGAAGAGA,0.148
17,TCCCAGTGAGTGCGCGAGA,0.286
18,TCCCTATCAGTCAATGAGA,0.625
19,TCCCTTGGAGTCATGGAGA,0.307
20,TCCCGACGAGTAAGTGAGA,0.0202
21,TCCCTCGGAGTGTGCGAGA,0.09
22,TCCCGGGTAGTCCGGGAGA,0.112
23,TCCCTCACAGTCAGTGAGA,0.302
24,TCCCTTGTAGTATGTGAGA,0.133
25,TCCCTATCAGTGAGGGAGA,0.5
26,TCCCTGACAGTAGTAGAGA,0.541

row,Sequence,TetR repression strength
1,TCCCTTCTAGTCCTCGAGA,0.421
2,TCCCAATCAGTAACTGAGA,0.278
3,TCCCGTCTAGTACTCGAGA,0.262
4,TCCCTCGGAGTCTGAGAGA,1.02
5,TCCCGGGAAGTTACAGAGA,0.0346
6,TCCCGAGGAGTAAGTGAGA,0.204
7,TCCCTATAAGTCAGTGAGA,0.427
8,TCCCAGTAAGTGGGGGAGA,0.196
9,TCCCCACTAGTGAAGGAGA,0.203
10,TCCCCACAAGTGTCAGAGA,0.352
11,TCCCGCAAAGTCAGGGAGA,0.273
12,TCCCAATGAGTGATAGAGA,0.685
13,TCCCTATGAGTGGTAGAGA,0.288
14,TCCCTATCAGTGAATGAGA,0.781
15,TCCCCAGTAGTCGCTGAGA,0.311
16,TCCCAGTGAGTGTCGGAGA,0.183
17,TCCCACTCAGTTATAGAGA,0.661
18,TCCCTATCAGTTATCGAGA,0.859
19,TCCCGGTCAGTCTGCGAGA,0.194
20,TCCCTAAAAGTGGAAGAGA,0.104
21,TCCCGTGCAGTGCTTGAGA,0.207
22,TCCCTACAAGTGTTTGAGA,0.295
23,TCCCGGAAAGTCACAGAGA,0.108
24,TCCCGGGTAGTTAGTGAGA,0.166
25,TCCCTCATAGTGCTCGAGA,0.581
26,TCCCTATCAGTCCCAGAGA,1.18

row,Sequence,TetR repression strength
1,TCCCAGGGAGTCAGTGAGA,0.319
2,TCCCGATAAGTGAGTGAGA,0.375
3,TCCCCGAGAGTGTGTGAGA,0.248
4,TCCCTCTCAGTGCCAGAGA,0.585
5,TCCCGCTCAGTGATAGAGA,0.742
6,TCCCTGCAAGTGGAAGAGA,0.276
7,TCCCTTAGAGTGGTAGAGA,0.695
8,TCCCTAGCAGTTGAGGAGA,0.0558
9,TCCCTATGAGTTGAAGAGA,0.326
10,TCCCTATGAGTTATAGAGA,0.439
11,TCCCGTGTAGTAGGAGAGA,0.17
12,TCCCTCATAGTAAGAGAGA,0.291
13,TCCCGGGCAGTCGTGGAGA,0.285
14,TCCCATCTAGTGTGGGAGA,1.06
15,TCCCCATAAGTACAAGAGA,0.446
16,TCCCCTCTAGTACGTGAGA,0.207
17,TCCCTAGTAGTGCAAGAGA,0.538
18,TCCCGGAGAGTCGTTGAGA,0.118
19,TCCCTATCAGTGACTGAGA,0.722
20,TCCCTACAAGTGCCGGAGA,0.202
21,TCCCCACAAGTGAGGGAGA,0.956
22,TCCCCACTAGTCCGTGAGA,0.279
